From PubChem BioAssay
A selection follows.
aSyn UTR act = Activators via SNCA 5'UTR binding, MLPCN; alpha-synuclein 5'UTR reporter, activators screen; activity score, % (tested at 7.5 µM), hits read low; 300,000 compounds, 7.1% hits; in the data active = activity score below about -60%
* hit, by the source's call.

SMILES	aSyn UTR act
CCn1cnc2cc(NCc3nc4ccccc4n3C)ccc21	-108*
CC(=C\c1ccccc1)/C=C1/SC(=S)N(CCCC(=O)O)C1=O	67
O=C(Nc1ccc2c(c1)OCCO2)C(=O)NC1CC1	-74*
O=C1NC(=Nc2ccccc2)S/C1=C\c1cccn1-c1ccccc1	-388*
CCc1nnc(NC(=O)c2ccc3ncsc3c2)s1	-102*
COc1cccc(Oc2ccc(C(F)(F)F)cc2N)c1	-104*
C=CCNC(=O)C1CC(=O)N(c2ccc(OCc3ccccc3Cl)cc2)C1 (centres undefined)	-111*
O=C(Nc1ccc(Cl)cc1)Nc1ccon1	-129*
CC(=O)Nc1ccc(NC(=O)CSc2ccc(-c3ccc4c(c3)OCO4)nn2)cc1	-66*
CN(C)CC/C=C1\c2ccc(F)cc2Sc2cc(F)c(Cl)cc21	103
O=C(N/N=C/c1ccccn1)c1cc(-c2ccc3ccccc3c2)n[nH]1	-161*
O=C(Nc1ccc(-n2cc(Br)cn2)cc1)c1ccncc1	-68*
FC(F)(F)Oc1ccc(Nc2nc3ccccc3o2)cc1	-260*
COc1ccc(-c2ccc(-c3noc(-c4ccco4)n3)c(OC)n2)cc1	-126*
CC(C#Cc1ccc2c(c1)COc1c3ccccc3nn1-2)OC(C)(C)C (centres undefined)	-114*
Cc1coc2c1C(=O)C(=O)c1c-2ccc2c(C)cccc12	-64*
Clc1ccc(-c2cc(COc3ccccc3)on2)cc1	-90*
COc1ccc2c(c1)CCC1C2=NN(/C(C)=C/C(C)=O)C1c1cccc(F)c1 (centres undefined)	-66*
CCOc1ccccc1NC(=O)c1oc2ccccc2c1NC(=O)C1CCCO1 (centres undefined)	-63*
O=C(CSc1nc2ccsc2c(=O)n1NC(=O)c1ccccc1)Nc1nccs1	-82*
Cc1ccc(NC(=O)CN2CCCCCC2)c(Br)c1	-204*
O=C(Nc1ccc(N2CCCCC2)c(Cl)c1)c1ccc2c(c1)OCCO2	-132*
COc1cccc(C2=CC(c3ccc(OC)c(OC)c3OC)n3nnnc3N2)c1 (centres undefined)	-67*
CC(Cc1cccs1)NC(=O)Nc1ccc([N+](=O)[O-])cc1 (centres undefined)	-75*
C=CCSc1ncnc2c1oc1nc3c(cc12)COC(C)(C)C3	-141*
SMILES	aSyn UTR act
CCOc1ccc(Nc2ccc([N+](=O)[O-])c3nonc23)cc1	-123*
CC(C)c1ccc(-c2nnc(N)s2)cc1	-102*
COc1ccc(NC(=O)C(=O)c2cn(CC(=O)N3CCCC3)c3ccccc23)c(OC)c1	-86*
COC(=O)c1ccc2c(=O)[nH]c(CSc3nc(C)cs3)nc2c1	-94*
COC(=O)c1sccc1NC(=O)COc1ccc(F)cc1Cl	-99*
CCOc1ccc(Nc2oc(-c3ccc(Cl)cc3)nc2C#N)cc1	-139*
O=C(N/N=C/c1sc(N2CCOCC2)nc1-c1ccccc1)c1cccc(S(=O)(=O)N2CCCC2)c1	99
O=C(Nc1ncc([N+](=O)[O-])s1)c1cccs1	-106*
COCCNC(=O)c1noc2c1CCc1cc(OC)ccc1-2	-98*
O=C(Nc1ccc(-c2nc3ncccc3o2)cc1)c1ccc(Br)o1	-103*
CN1CCN(CC/C=C2/c3ccccc3Sc3ccc(S(=O)(=O)N(C)C)cc32)CC1	-97*
COc1ccc(C(=O)Nc2ccc(N3CCCC3)cc2)cc1OC	-166*
Clc1ccc(OCCSc2ncccn2)cc1	-160*
Cn1c(C(C#N)C(=O)c2ccco2)nc2ccccc21 (centres undefined)	-125*
CCSc1n[nH]c(=S)s1	-89*
Cc1ccc(C2NC(=O)c3ccccc3N2)s1 (centres undefined)	-168*
COc1ccc(CNC(=O)c2c(C)oc3c2C(=O)c2ccccc2C3=O)cc1	103
O=C(c1ccc(Cl)cc1)c1cnc(Nc2ccccc2Cl)s1	-156*
Cc1ccc(Nc2nc(CSc3n[nH]c(N)n3)cs2)cc1	-108*
COc1ccc(C2c3ccc4ccccc4c3Oc3ncn(CCCN(C)C)c(=N)c32)cc1 (centres undefined)	90
COC(=O)c1cc(C(=O)N2CCN(c3cccc(C)c3C)CC2)cc([N+](=O)[O-])c1	78
COc1cc(C2C(C#N)=C(N)Oc3cc4c(cc32)OCO4)cc(OC)c1OC (centres undefined)	111
COc1ccc(OCc2cc(C(=O)N3C[C@H]4CC[C@H]3C4)no2)c(Cl)c1	-82*
COc1ccc(/C=N/Nc2ncc(Br)cn2)c(OC)c1	-139*
CC(C)C(=O)Nc1ccc(NC(=O)c2cc3ccccc3o2)cc1	-90*
SMILES	aSyn UTR act
O=C(Nc1ccccc1)[C@@H]1[C@@H]2C(=O)N(c3ccc(F)cc3)C(=O)[C@@H]2[C@H]2C=CC=NN21	-68*
Cc1nc2ccc(Cl)cc2nc(C)/c1=N\O	-219*
CC(/C=N/NC(=O)c1ccccc1C)=C\c1ccccc1	-136*
N#Cc1c(N2CCOCC2)nsc1-c1ccccc1	-68*
Cc1cccc(-c2cc3nc(C)cc(C)n3n2)c1	-235*
O=C(CC(Nc1ccccc1Cl)C(=O)O)c1ccccc1 (centres undefined)	-94*
COc1ccc2c(c1)CCc1c(C(=O)NCc3cccnc3)noc1-2	-91*
COc1ccc(OCc2cc(C(=O)N3CCCCCC3)no2)c(Cl)c1	-90*
N#Cc1ccccc1NC(=O)c1ccc2c(Cl)c3c(nc2c1)CCCC3	-219*
C=CCn1c(SCc2csc(-c3ccc(Cl)cc3)n2)nnc1-c1ccccc1OC	-64*
Cn1ccsc1=NC(=O)c1cccc(C#N)c1	-86*
CCCc1ccc(-c2ccc(/C=C/C(=O)O)cc2)nc1	115
CCC(=O)Nc1ccc(-c2cc3ccccc3oc2=O)cc1	54
O=C(NCC1CCCO1)c1ccc([N+](=O)[O-])o1 (centres undefined)	-90*
O=C(Nc1nnc(-c2cccs2)s1)C1CC1	-89*
